In PubChem BioAssay (NCATS):
Inconclusive results are not listed. Entries that show only a call come without a potency. Active and inactive are the calls of the source. Unless noted, calls follow the shape of the dose curve; as a rule, active = well fitted curve in the direction sought with a large enough effect; inconclusive = small, poorly fitted or top-dose-only effect, or another doubt; inactive = no such curve, though single readings can be large; an effect the other way counts as inactive or inconclusive. Residues, ends and D or L forms follow the SMILES beside them. *: point of attachment. Cbz = O=C(OCc1ccccc1)*

Experiments:
[1] = Cytometric Cell-Based qHTS for Inhibitors of the mTORC1 Signaling Pathway in MEF (Tsc2-/-, p53-/-) Cells (AID 2660);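 also: percent of cells above a phospho-rpS6 to PI ratio cutoff in each well; series mostly up to about 38 µM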
Summary of the method: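 Readout: Alexa-488 phospho-rpS6 (Ser235/236) intensity divided by PI intensity, thresholded against 7.5 nM rapamycin wells and reported as % positive cells. PI cell count served as the viability measure. Compound exposure was 24 hrs at 37 degree Celsius.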

[2] = High Content Imaging Cell-Based qHTS for Inhibitors of the mTORC1 Signaling Pathway in MEF (Tsc2-/-, p53-/-) Cells (AID 2666);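 also: percent of cells scored positive for phospho-rpS6 Ser235/236 immunostaining by imaging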
Summary of the method: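 Phospho-rpS6 (Ser235/236) immunofluorescence, normalized and scored as % positive cells using rapamycin and DMSO controls, was read in empty-vector Tsc2-/-, p53-/- MEFs after 24 h compound exposure at 37 C; propidium iodide counted cells.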

[3] = High Content Imaging Cell-Based qHTS for Inhibitors of the mTORC1 Signaling Pathway in MEF Cells (AID 2667);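 also: Tsc2-/- p53-/- MEFs stably re-expressing wild-type Tsc2 exposed 24 h; series mostly up to about 38 µM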
Summary of the method: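 WT MEFs (Tsc2-/-, p53-/- re-expressing Tsc2), in DMEM + 10% FBS, were treated with compound for 24 h at 37 C. Cells were then fixed and stained for phospho-rpS6 Ser235/236 with propidium iodide as cell count. Values are % positive cells, with thresholds set against rapamycin-treated cells.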

[4] = Cytometry Cell-Based qHTS for Inhibitors of the mTORC1 Signaling Pathway in MEF cells (AID 2668);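 also: Tsc2-/- p53-/- mouse embryonic fibroblasts stably re-expressing wild-type Tsc2; percent cells positive for phospho-rpS6 Ser235/236 relative to propidium iodide stain; series mostly up to about 38 µM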
Summary of the method: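 MEFs (Tsc2-/-, p53-/- stably expressing WT Tsc2) treated 24 h at 37 degree Celsius, fixed, stained with Alexa-488 anti-phospho-rpS6 Ser235/236 and propidium iodide; Acumen laser scanning. Reported as % positive cells, phospho-S6 normalized to PI.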

[5] = target: DNA polymerase III PolC-type (Bacillus subtilis (strain 168)) (UniProt P13267); assay: qHTS Validation Assay for the Inhibitors of DNA Replication in Gram-Positive Bacteria (AID 485295); also: potency is read from the fitted curve at half-maximal effect
DNA polymerase III PolC-type (Bacillus subtilis (strain 168)), sequence (P13267 whole entry, looked up): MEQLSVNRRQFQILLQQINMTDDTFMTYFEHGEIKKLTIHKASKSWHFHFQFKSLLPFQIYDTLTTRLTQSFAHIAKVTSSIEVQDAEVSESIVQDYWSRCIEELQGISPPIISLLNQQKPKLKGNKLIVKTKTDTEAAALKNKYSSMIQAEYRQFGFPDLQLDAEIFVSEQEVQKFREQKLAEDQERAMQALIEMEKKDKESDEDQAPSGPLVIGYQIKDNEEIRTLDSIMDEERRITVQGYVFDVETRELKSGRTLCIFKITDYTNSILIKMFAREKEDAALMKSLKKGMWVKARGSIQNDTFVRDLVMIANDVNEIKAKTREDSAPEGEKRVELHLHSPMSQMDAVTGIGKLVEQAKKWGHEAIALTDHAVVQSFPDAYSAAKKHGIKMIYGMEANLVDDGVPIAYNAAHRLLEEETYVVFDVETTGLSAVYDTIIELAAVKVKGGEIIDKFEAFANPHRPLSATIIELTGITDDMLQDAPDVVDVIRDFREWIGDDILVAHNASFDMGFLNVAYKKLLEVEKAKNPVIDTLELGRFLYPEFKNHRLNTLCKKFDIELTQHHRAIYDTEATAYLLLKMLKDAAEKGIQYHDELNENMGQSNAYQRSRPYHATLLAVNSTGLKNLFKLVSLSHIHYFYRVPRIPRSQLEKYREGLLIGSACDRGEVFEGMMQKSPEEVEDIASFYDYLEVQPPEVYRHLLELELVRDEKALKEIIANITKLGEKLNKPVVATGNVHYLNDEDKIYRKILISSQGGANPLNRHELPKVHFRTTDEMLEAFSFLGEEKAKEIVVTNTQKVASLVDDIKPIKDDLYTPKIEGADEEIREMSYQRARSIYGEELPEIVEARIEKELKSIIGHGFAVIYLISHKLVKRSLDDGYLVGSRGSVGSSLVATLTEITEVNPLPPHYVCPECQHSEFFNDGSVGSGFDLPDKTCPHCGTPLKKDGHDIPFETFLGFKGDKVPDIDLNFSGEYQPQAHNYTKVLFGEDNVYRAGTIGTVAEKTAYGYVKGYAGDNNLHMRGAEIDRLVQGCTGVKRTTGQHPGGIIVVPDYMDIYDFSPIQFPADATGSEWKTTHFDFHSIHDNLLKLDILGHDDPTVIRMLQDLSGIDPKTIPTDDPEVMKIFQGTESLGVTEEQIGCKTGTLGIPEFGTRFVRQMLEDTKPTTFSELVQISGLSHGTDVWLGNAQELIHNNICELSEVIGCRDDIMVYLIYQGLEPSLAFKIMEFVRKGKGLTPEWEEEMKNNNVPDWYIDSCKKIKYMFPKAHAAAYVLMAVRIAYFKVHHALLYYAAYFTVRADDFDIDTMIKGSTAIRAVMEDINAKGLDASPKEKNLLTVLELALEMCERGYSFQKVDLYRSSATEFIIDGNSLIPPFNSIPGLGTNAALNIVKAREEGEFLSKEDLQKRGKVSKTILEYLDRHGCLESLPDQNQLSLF
Summary of the method: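 Reconstituted B. subtilis Pol III holoenzyme (PolC, beta clamp, SSB, primase) preincubated with compound, then M13Gori single-stranded circular template with dNTPs/NTPs added; room temperature reaction. Stopped with EDTA/PicoGreen; dsDNA fluorescence read, EDTA as full-inhibition control.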

[6] = target: Tumor susceptibility gene 101 protein (Homo sapiens) (UniProt Q99816); assay: qHTS Validation Assay for Iinhibitors of HIV-1 Budding by Blocking the Interaction of PTAP/TSG101 (AID 485342; calls by dose curve)
Tumor susceptibility gene 101 protein (Homo sapiens), sequence (Q99816 whole entry, looked up, the tested form may be a part): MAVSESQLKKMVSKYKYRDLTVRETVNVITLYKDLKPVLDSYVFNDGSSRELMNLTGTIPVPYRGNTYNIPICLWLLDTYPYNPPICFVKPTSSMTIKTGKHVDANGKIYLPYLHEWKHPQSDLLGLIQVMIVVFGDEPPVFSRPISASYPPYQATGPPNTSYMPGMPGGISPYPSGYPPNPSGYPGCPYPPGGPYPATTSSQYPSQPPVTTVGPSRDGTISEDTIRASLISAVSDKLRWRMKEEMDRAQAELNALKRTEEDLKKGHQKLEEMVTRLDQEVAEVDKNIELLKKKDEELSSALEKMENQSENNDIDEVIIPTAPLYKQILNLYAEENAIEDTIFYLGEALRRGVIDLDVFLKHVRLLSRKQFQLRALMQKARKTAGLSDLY
Summary of the method: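 Tsg101 binding domain (10 uM) with FITC-labeled PTAP peptide (50 nM) in HEPES pH 7.5 buffer, 20 min at r.t. with compounds. Binding measured by fluorescence polarization.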

[7] = target: Ubiquitin carboxyl-terminal hydrolase 2 (Homo sapiens) (UniProt O75604); assay: qHTS Validation Assay for Inhibitors of Ubiquitin-specific Protease USP2a Using CHOP2 as the Reporter (AID 463106)
Ubiquitin carboxyl-terminal hydrolase 2 (Homo sapiens), sequence (O75604 whole entry, looked up): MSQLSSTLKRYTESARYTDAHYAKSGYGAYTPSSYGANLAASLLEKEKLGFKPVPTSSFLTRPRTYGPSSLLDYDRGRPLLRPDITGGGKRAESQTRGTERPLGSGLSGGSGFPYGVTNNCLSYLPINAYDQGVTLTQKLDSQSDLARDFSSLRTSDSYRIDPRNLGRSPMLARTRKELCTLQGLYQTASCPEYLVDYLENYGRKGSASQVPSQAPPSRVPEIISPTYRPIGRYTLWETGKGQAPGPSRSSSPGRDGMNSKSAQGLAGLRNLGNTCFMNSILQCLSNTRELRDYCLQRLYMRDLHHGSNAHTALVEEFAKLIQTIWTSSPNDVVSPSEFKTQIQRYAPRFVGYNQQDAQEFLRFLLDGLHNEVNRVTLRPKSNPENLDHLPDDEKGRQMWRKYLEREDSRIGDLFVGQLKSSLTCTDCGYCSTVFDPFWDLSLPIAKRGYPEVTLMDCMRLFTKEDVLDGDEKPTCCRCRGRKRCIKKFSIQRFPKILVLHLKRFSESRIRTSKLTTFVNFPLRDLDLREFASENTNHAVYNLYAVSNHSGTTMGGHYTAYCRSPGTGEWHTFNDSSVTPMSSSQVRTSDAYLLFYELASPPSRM
Summary of the method: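 USP2 core (10 nM final) was preincubated with compound 30 min at RT in pH 8.0 Tris/CaCl2/beta-ME/CHAPS buffer. Ub-CHOP2 and reporter substrate (25 nM final each) were then added, with fluorescence (Ex 485/Em 531) read after 60 min. Data were normalized to NEM full inhibition and fitted to concentration-response curves.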

[8] = qHTS Validation Assay to Find Inhibitors of Chronic Active B-Cell Receptor Signaling (AID 485345; active = well fitted curve in the direction sought with a large enough effect in the main read-out, with a control signal flat, not every such curve was filed as active)
Summary of the method: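 TMD8 ABC-DLBCL cells stably carrying doxycycline-inducible IkappaBalpha–green luciferase fusion plus unfused red luciferase; compounds 46 uM to 3 nM, 4 h at 37C with doxycycline. Corrected green/red luminescence ratio normalized to 10 uM MG-132 and basal cell wells; curves fitted.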

[9] = Validation screen for small molecules that induce DNA re-replication in MCF 10A normal breast cells (AID 463097); also: nearly all actives have a fitted effect of over 60% in size
Summary of the method: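 MCF 10A cells exposed to compound 48 hr at 37 C, 5% CO2, then Hoechst-stained 40 min. Laser-scanning imaging of nuclear DNA content (405 nm ex, 500-530 nm em); re-replication scored as rise in nuclei with elevated fluorescence intensity.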

Row | Compound | outcome [1] | Potency [2] | Potency [3] | Potency [4] | Potency [5] | outcome [6] | Potency [7] | outcome [8] | Potency [9]
1 | C=CC1(C)CC(=O)C2(O)C(C)(O1)C(OC(C)=O)C(O)C1C(C)(C)CCC(O)C12C (stereo unspecified) | inactive | inactive | inactive | inactive | inactive | inactive | – | – | –
2 | CC(C)[C@H](NC(=O)OCc1ccccc1)C(=O)N[C@H](C=O)Cc1ccccc1 (Cbz-Val-Phe-aldehyde) | inactive | inactive | inactive | inactive | inactive | inactive | inactive | inactive | –
3 | CCN(c1nc(N)c(C(=O)N=C(N)N)nc1Cl)C(C)C | inactive | inactive | inactive | inactive | inactive | inactive | inactive | inactive | –
4 | Brc1c(Br)c(Br)c2[nH]cnc2c1Br | inactive | inactive | inactive | inactive | inactive | inactive | inactive | – | –
5 | NCC(O)C1CCCCCCC1 (stereo unspecified) | inactive | inactive | inactive | inactive | inactive | inactive | inactive | inactive | –
6 | CN1CCN(c2nc3cc(C(F)(F)F)ccc3n3cccc23)CC1 | inactive | inactive | inactive | inactive | inactive | inactive | inactive | – | –
7 | CN1CCc2cc(Cl)c(O)cc2[C@@H](c2ccccc2)C1 | inactive | inactive | inactive | inactive | inactive | inactive | inactive | – | –
8 | CCCCCCC/C=C\CCCCCCCCC(=O)O | inactive | inactive | inactive | inactive | inactive | inactive | inactive | inactive | –
9 | COc1ccc(CCn2nnnc2C2(c3ccc(C)cc3)CC2)cc1 | inactive | inactive | inactive | inactive | inactive | inactive | inactive | inactive | –
10 | C[C@]12C=CC(=O)C=C1CC[C@@H]1C2=CC[C@]2(C)[C@@H](C(=O)CN3CCN(c4cc(N5CCCC5)nc(N5CCCC5)n4)CC3)CC[C@@H]12 | inactive | inactive | inactive | inactive | inactive | – | inactive | – | –
11 | Nc1ccc(N2C(=O)c3ccccc3C2=O)c(Cl)c1 | inactive | inactive | inactive | inactive | inactive | inactive | – | inactive | inactive
12 | CCCCCCCCCCCCCCSCC(=O)O | inactive | inactive | inactive | inactive | inactive | – | inactive | inactive | –
13 | CC(C)(CO)Cc1cc(C(C)(C)C)c(O)c(C(C)(C)C)c1 | inactive | inactive | inactive | inactive | inactive | inactive | inactive | – | –
14 | OC[C@H]1O[C@H](n2cnc3c(N[C@H]4CCC[C@@H]4O)ncnc32)[C@H](O)[C@@H]1O | inactive | inactive | inactive | inactive | inactive | inactive | inactive | – | –
15 | CCSC(=N)N | inactive | inactive | inactive | inactive | inactive | inactive | – | inactive | inactive
16 | CCCOC(=O)c1c(-c2ccccc2)nc(CC)c(C(=O)SCC)c1CCC | inactive | inactive | inactive | inactive | inactive | inactive | inactive | inactive | –
17 | Nc1ccc(-c2nc3ccc(-c4nc5ccc(N)cc5[nH]4)cc3[nH]2)cc1 | inactive | inactive | inactive | inactive | 21.2 µM (active) | inactive | – | – | –
18 | CSC(N)=NCCC[C@H](N)C(=O)O | inactive | inactive | inactive | inactive | inactive | – | – | inactive | inactive
19 | O=c1[nH]c(=S)[nH]c(-c2ccccc2)c1Cc1c(O)ccc2ccccc12 | inactive | inactive | inactive | inactive | – | inactive | inactive | – | –
20 | c1ccc2c(c1)CCC[C@H]2Nc1nc2ccccc2[nH]1 | inactive | inactive | inactive | inactive | inactive | inactive | inactive | inactive | –
21 | Cc1cccc(C(=O)NCN2CCN(c3ccccc3C#N)CC2)c1 | inactive | inactive | inactive | inactive | inactive | inactive | inactive | inactive | –
22 | O=c1onc2cnc3ccccc3n12 | inactive | inactive | inactive | inactive | inactive | inactive | inactive | – | –
23 | O=S(=O)(c1cccc2c(Cl)cccc12)N1CCCNCC1 | inactive | inactive | inactive | inactive | inactive | inactive | inactive | inactive | –
24 | Cc1cc(Cn2cnc3c2C[C@@H](C(=O)O)N(C(=O)C(c2ccccc2)c2ccccc2)C3)ccc1N | inactive | inactive | inactive | inactive | inactive | – | inactive | inactive | –
25 | Cc1nc2n(c(=O)c1CCN1CCC(c3noc4cc(F)ccc34)CC1)CCCC2O (stereo unspecified) | inactive | inactive | inactive | inactive | inactive | inactive | inactive | inactive | –
26 | CSc1nc(N)c2ncn([C@@H]3O[C@H](COP(=O)(O)OP(=O)(O)O)C(O)[C@H]3O)c2n1 (stereo partly specified) | inactive | inactive | inactive | inactive | inactive | inactive | – | – | –
27 | CCCCCCCCCCC(C)(C)C(=O)Nc1c(OC)cc(OC)cc1OC | inactive | inactive | inactive | inactive | – | inactive | inactive | inactive | –
